Laboratory results: PubChem BioAssay AID1688 (National Center for Advancing Translational Sciences (NCATS), 2009)
About 2,400 (1.1%) of roughly 220,000 compounds were called active. Roughly 7% stayed inconclusive and do not appear here. Shown is part of a subset that was picked to be rich in actives. Unmarked numbers belong to inactive results. The call rests on the fitted dose curve; in most records, active means well fitted inhibition curve with a large enough effect; inconclusive means small, poorly fitted or top-dose-only effect, or effect the other way; inactive means no such curve, though single readings can be large or run the other way.

Assay: qHTS Multiplex Assay to Identify Dual Action Probes in a Cell Model of Huntington: Aggregate Formation (GFP); further: nearly all actives have a fitted effect of over 60% in size
Settings: PC12 HttQ103-GFP aggregates, Acumen cytometry, 40 h; series mostly up to 9.22 µM; activity change, negative = inhibition: at the top concentration
In short: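 Using laser scanning cytometry, GFP-positive aggregates were counted after lysis of PC12 cells induced with 100 nM tebufenozide to express HTT exon 1 Q103–GFP. Compounds were tested in titration.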
On the % scale 0 is the no-effect control and ±100 the full control effect; potency means the concentration at half of the fitted maximal effect.

| SMILES | activity change, negative = inhibition | Potency |
| --- | --- | --- |
| COc1ccc2[nH]c(=S)cc(C)c2c1 | 19.9% | – |
| Cc1cc(Nc2ccc(Cl)cc2)nc(N2CCOCC2)n1 | -1.57% | – |
| CC(C)(C)OC(=O)NCCCCCC(=O)N/N=C/c1coc2ccccc2c1=O | -27.8% | – |
| COc1ccc(C(C)=O)cc1COc1ccc(Cl)c(C)c1 | -14.3% | – |
| O=C(CCCN1C(=O)/C(=C\c2ccccc2)SC1=S)Nc1ccccc1O | 22.3% | – |
| CCn1c(NCCc2ccc(OC)c(OC)c2)nc2c1c(=O)n(C)c(=O)n2C | -18.1% [at 46.1 µM] | – |
| Nc1ccc(C(=O)OCC(=O)NC2CCS(=O)(=O)C2)cc1[N+](=O)[O-] (stereo not drawn) | 1.88% | – |
| Cc1ccc(C(O)P(=O)(OC(C)C)c2ccc(N(C)C)cc2)cc1 (stereo not drawn) | 15.4% | – |
| CC(=O)NC(=O)c1ccccc1O | 1.25% [at 46.1 µM] | – |
| O=C(N/N=C/c1ccc2c(c1)OCO2)c1ccc(Cn2cc([N+](=O)[O-])cn2)o1 | 16.5% [at 46.1 µM] | – |
| COc1ccc(OCC(=O)Nc2cc(C)c(Cl)cc2OC)c([N+](=O)[O-])c1 | 7.75% [at 46.1 µM] | – |
| O=C(O)c1cccc(NC(=O)c2cc(-c3cccc(Cl)c3)nc3ccccc23)c1 | 14% [at 46.1 µM] | – |
| Cc1nnc(SCC(=O)N2CCc3ccccc3C2)s1 | -7.49% [at 46.1 µM] | – |
| CC(C)Cc1ccc(S(=O)(=O)N2CCN(C(=O)c3ccco3)CC2)cc1 | – | 10 µM (active) |
| COC(=O)c1ccccc1Sc1c(/C=N/OCc2ccc(Cl)cc2)c(C(F)(F)F)nn1C | -26.1% [at 46.1 µM] | – |
| C/C(Cc1ccccc1)=N\NC(=O)CNC(=O)c1ccc2c(c1)OCCO2 | 2.88% | – |
| CCC(=O)Nc1ccc(C(=O)Nc2cccc(OC)c2)cc1 | 0.618% [at 46.1 µM] | – |
| OCC(CO)NC1C[C@](O)(CO)[C@@H](O)[C@H](O)[C@H]1O (stereo partly drawn) | -1.34% [at 46.1 µM] | – |
| CCOC(=O)N/N=C1\CC(C)S(=O)(=O)c2ccc(Cl)cc21 (stereo not drawn) | 2.2% | – |
| CCN(CC)S(=O)(=O)c1ccc(Cl)c(NC(=O)c2ccncc2)c1 | -14.4% | – |
| COc1ccc2c(c1)OC(O)(C(F)(F)C(F)F)CC2=O (stereo not drawn) | – | 20 µM (active) |
| CCOC(=O)N1CCN(C(=O)C2CCN(c3ncnc4c3sc3cccc(F)c34)CC2)CC1 | – | 10 µM (active) |
| CN(C)c1ccc(/C=C/C(=O)c2ccc(O)cc2)cc1[N+](=O)[O-] | -9.72% | – |

| SMILES | activity change, negative = inhibition | Potency |
| --- | --- | --- |
| Cc1ccc(NS(=O)(=O)c2ccc(N/N=C/c3ccccc3OCC(=O)O)c([N+](=O)[O-])c2)c(C)c1 | -8.07% | – |
| S=c1[nH]nc(-c2cc(-c3ccsc3)n[nH]2)n1-c1ccccc1 | -11.3% | – |
| O=c1c2ccccc2nc2n1C(CSCc1ccccc1)CS2 (stereo not drawn) | – | 11.2 µM (active) |
| COCCOCCn1cnc2ccccc21 | -19.1% [at 46.1 µM] | – |
| CC(=O)Nc1ccc(/C=C/C(=O)c2ccccc2)cc1 | -17.7% | – |
| COc1ccc(S(=O)(=O)Nc2cccnc2)c(Cl)c1Cl | 1.71% | – |
| Cc1ccc(Cn2c(SCC(=O)N/N=C/c3ccccc3OCC(=O)O)nc3ccccc32)cc1 | 17.6% | – |
| CCCC(=O)Nc1ccc(C(=O)N/N=C/c2ccc[nH]2)cc1 | -1.27% [at 46.1 µM] | – |
| CSc1nc(C)cc(SC(C(C)=O)C(=O)Nc2ccccc2)n1 (stereo not drawn) | -11.8% [at 46.1 µM] | – |
| C/C(=N/NC(=O)c1ccn(C)n1)c1ccncc1 | 8.06% | – |
| COc1ccc(-c2nc3cc([N+](=O)[O-])ccc3o2)cc1OC | -3.14% | – |
| CCC(=O)Nc1cccc(C2=NOC3(C2)C[C@@H](C(N)=O)N(C(=O)c2cc([N+](=O)[O-])cc([N+](=O)[O-])c2C)C3)c1 (stereo partly drawn) | 13.8% | – |
| CC(=O)NCC(O)c1ccc([N+](=O)[O-])cc1 (stereo not drawn) | -18.6% | – |
| O=C(O)c1ccc(NC(=O)C2CCCCC2)cc1 | 8.31% [at 46.1 µM] | – |
| O=C(Nc1ccccc1C(F)(F)F)N1CCCC1c1cccnc1 (stereo not drawn) | 3.58% | – |
| CCc1cc2c(NC3CCCC3)ncnc2s1 | -17.1% | – |
| COCCNC(=O)c1ccccc1-c1nc(-c2ccccc2Cl)no1 | 8.12% [at 46.1 µM] | – |
| Cc1ccc(F)cc1NC(=O)Cc1nn(C)c(=O)c2ccccc12 | – | 14.1 µM (active) |
| CCCCNc1nc2c(c(=O)n(C)c(=O)n2C)n1Cc1cccc(OC)c1 | – | 7.08 µM (active) |
| O=C(Nc1ccc(N2CCN(C(=O)c3ccccc3)CC2)c(Cl)c1)c1ncn[nH]1 | -29.1% | – |
| CN(C)c1ccnc2sc3c(=O)n(Cc4ccccc4)cnc3c12 | – | 7.08 µM (active) |
| COc1cccc2c(=O)n(CC(=O)N3CCCCCC3)ccc12 | -2.74% [at 46.1 µM] | – |
| COC(=O)CNc1nc(Cl)nc(N2CCC(C)CC2)n1 | 3.06% | – |

| SMILES | activity change, negative = inhibition | Potency |
| --- | --- | --- |
| Cc1ccccc1Nc1c(-c2ccccc2)nc2ncccn12 | 18.6% | – |
| CC(C)OCCCNc1ncnc2c1[nH]c1ccc(F)cc12 | – | 2.24 µM (active) |
| O=C(Nc1nncs1)c1cccc(S(=O)(=O)N2CCCCC2)c1 | -10.1% [at 46.1 µM] | – |
| CCc1cc2c(N3CCN(c4nnc(CC)s4)CC3)ncnc2s1 | – | 17.8 µM (active) |
| CCOC(=O)CSc1nnc(NC(=O)c2cccc(S(=O)(=O)N3CCCCC3)c2)s1 | 0.38% [at 46.1 µM] | – |
| Cc1ccc(NC(=O)C(C)c2cccc(C(=O)c3ccccc3)c2)cc1 (stereo not drawn) | – | 25.1 µM (active) |
| O=S(=O)(Nc1ccccn1)c1ccc(Oc2ccccc2)cc1 | -9.45% [at 46.1 µM] | – |
| COc1cccc(Nc2nnc(SCC(=O)N3CC(=O)Nc4ccccc43)s2)c1 | -23.2% | – |
| Cn1c(SCC(=O)N2CCCc3ccccc32)nc2ccccc2c1=O | – | 7.94 µM (active) |
| Cc1cccc(Cn2c(N3CCN(c4ccccc4)CC3)nc3c2c(=O)n(C)c(=O)n3C)c1 | -27.9% [at 46.1 µM] | – |
| Cc1cnc(NC(=O)CSc2c(Cl)cccc2Cl)s1 | -1.32% [at 46.1 µM] | – |
| COc1ccc(-c2cc(C(F)(F)F)nc(SCCC(=O)NCc3ccco3)n2)cc1 | -15.2% [at 46.1 µM] | – |
| CN(C)S(=O)(=O)c1ccc(NC(=O)COC(=O)Cn2[nH]c(=O)c3ccccc3c2=O)cc1 | 7.23% | – |
| CSc1nc2ccc(NC(=O)c3c(F)cccc3F)cc2s1 | -18.4% [at 46.1 µM] | – |
| O=C(NCc1cccnc1)C(=O)Nc1nc(-c2ccccc2)cs1 | -4.94% | – |
| c1ccc(-c2nnc(N3CCOCC3)c3ccccc23)cc1 | -30.7% | – |
| COc1cccc(OC)c1C(=O)Nc1ccc(Cc2ccncc2)cc1 | 9.12% [at 46.1 µM] | – |
| CCn1c(/C=C/c2ccc([N+](=O)[O-])o2)nc2ccccc2c1=O | – | 11.2 µM (active) |
| Cc1cc(=O)[nH]c(SCC(=O)Nc2ccc(Br)cc2)n1 | -8.52% | – |
| COC(=O)c1ccc(CSc2ccccc2C)o1 | -0.648% [at 46.1 µM] | – |
| C/C=N/N(c1ccccc1)c1ccccc1 | 13.7% | – |
| O=C(NNC(=O)c1cnccc1C(F)(F)F)c1ccc(Cl)cc1 | -21.6% | – |
